Out of some 310,000 compounds screened, about 1,000 (0.32%) were called active. The rule behind the calls is not given here. Only a sample is shown. Results with a measured potency or affinity are listed apart.
Test: Inhibition of PhoP regulon, Salmonella typhi GFP reporter cells, confirmation, 4 h (AID 1850);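 note: 0% = induced wells with vehicle and 100% = uninduced wells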
Conditions: Salmonella Typhi PhoP-promoter GFP reporter, fluorescence, at 50 µM, active compounds read high

Structure (SMILES) | inhibition
O=C(c1cc(Cl)cc(Cl)c1)N1CCN(c2cc(C(F)(F)F)nc3ccccc23)CC1 | 0.46% (inactive)
CN1N=C(C(C)(C)C)CC1=O | -12.7% (inactive)
OCCC1CN(Cc2nc3ccccc3[nH]2)CCN1C1CCCC1 (stereo not given) | 3.25% (inactive)
COc1cc(C(=O)O/N=C2/C=C(C)C(=O)C=C2C)cc(OC)c1OC | -6.02% (inactive)
COc1cc(C(=O)ON=C2C=C(C)C(=O)C(C)=C2)cc(OC)c1OC | -6.42% (inactive)
CCc1ccccc1N(CC(=O)N1CCCC1)S(C)(=O)=O | 6.01% (inactive)
Cc1c2c(nc3ccccc13)CC(C)(C)CC2=O | -15.3% (inactive)
CCNc1c2c(nc3ccccc13)CC(C)(C)CC2=O | -3.19% (inactive)
CCC(=NCc1cccnc1)c1c(O)n(-c2ccc(C)cc2)c(=O)[nH]c1=O | -4.52% (inactive)
O=C(COc1ccc2c3c(c(=O)oc2c1)CCC3)N[C@@H](CSCc1ccccc1)C(=O)O | 11.7% (inactive)
N#C/C(=C\c1cc(O)c(O)c(O)c1)C(N)=O | 5.26% (inactive)
CCOC(=O)c1ccc(CNCc2ccccc2)cc1 | -2.61% (inactive)
CCOC(=O)c1ccc(CNCc2ccc(C)cc2)cc1 | -2.32% (inactive)
Cc1noc(C)c1COc1ccc(C(=O)N2CCN(S(=O)(=O)c3ccc(Cl)cc3)CC2)cc1 | -8.91% (inactive)
CSc1ccccc1NC(=O)CN(C)C(=O)CCc1c[nH]c2ccccc12 | 2.89% (inactive)
CNCCCOc1ccc(Cl)cc1C(C)(C)C | 18.7% (inactive)
CC(C)(C)c1ccc(OCCON2C(=O)CCC2=O)c(Cl)c1 | 10.3% (inactive)
CCCCNC(=O)c1cccc(NC(=O)C(=O)c2ccccc2NC(C)=O)c1 | 0.04% (inactive)
Cc1ccc(-c2csc(N=C(N)N)n2)cc1 | 3.62% (inactive)
COc1ccc(-c2csc(N=C(N)N)n2)cc1 | 4.34% (inactive)
O=C(N1CCOCC1)N1CCN(S(=O)(=O)N2CCCCC2)CC1 | 5.81% (inactive)
COc1ccc(NC2CCCN(C(=O)C3=NN(C)C(=O)CC3)C2)cc1OC (stereo not given) | -1.12% (inactive)
Cc1cccc(N2CCN(Cc3nc(-c4cccc(Cl)c4)oc3C)CC2)n1 | -3.9% (inactive)

Structure (SMILES) | inhibition
Oc1[nH]c2ccc(Br)cc2c1N=Nc1ccc(F)cc1 | -81.9% (inactive)
Cc1cc(=O)c2cc(Br)ccc2[nH]1 | 6.88% (inactive)
O=C(NCC1CCCO1)c1onc(CSc2ccc(F)c(F)c2)c1C(=O)O (stereo not given) | 1.53% (inactive)
C=CCNC(=O)CN1CCC(c2nc3cc(C)c(C)cc3[nH]2)CC1 | 2.77% (inactive)
O=[N+]([O-])c1ccc(/C=N/N2CCCCC2)cc1 | 2.58% (inactive)
CCOc1ccc(-c2c(C(=O)N/N=C/c3ccc(OC)cc3)nnn2-c2nonc2N)cc1 | -14% (inactive)
O=C(Cc1ccc(Cl)cc1)Nc1ccc(S(=O)(=O)Nc2cnc3ccccc3n2)cc1 | -6.63% (inactive)
CC1CCCCC1NC(=O)c1ccc(NS(=O)(=O)c2ccc3[nH]c(=O)[nH]c3c2)cc1 (stereo not given) | 0.81% (inactive)
CC(=O)Oc1c(C)cc(Cl)cc1C(=O)Nc1ccc([N+](=O)[O-])cc1Cl | 3.87% (inactive)
Cc1ccc(NC(=O)c2cc([N+](=O)[O-])ccc2Cl)c(O)c1 | 4.62% (inactive)
CC[C@H](C)Cc1cn([C@@H](CCCCN)C(=O)NCCCCCCCCCCC(=O)N2CCNCC2)nn1 | 1.01% (inactive)
CCOC(=O)N1CCN(C(=O)c2cc(COc3ccc4ncccc4c3)on2)CC1 | -2.35% (inactive)
CCc1ccc(CNCCc2ccccc2F)cc1 | 19.3% (inactive)
COc1cc(OC)c(OC)cc1CNCCc1ccc(F)cc1 | 1.12% (inactive)
Fc1ccc(CNCCc2ccccc2F)cc1 | 20.1% (inactive)
CCc1ccc(CNCCc2ccc(F)cc2)cc1 | 7.65% (inactive)
COc1cc(OC)c(OC)cc1CNCCc1cccc(F)c1 | 3.05% (inactive)
Fc1ccc(CCNCc2cccc(Cl)c2)cc1 | -1.17% (inactive)
COc1cccc(CNCCc2cccc(F)c2)c1OC | 6.94% (inactive)
COc1cccc(CNCCc2ccccc2)c1OC | 15.4% (inactive)
CCN(c1ccccc1)S(=O)(=O)c1csc(C(N)=O)c1 | 1.57% (inactive)
O=C(CS(=O)(=O)c1ccc(Cl)cc1)Nc1nnc(-c2cccs2)o1 | -4.66% (inactive)
CC(C)C(NC(=O)/C=C/c1cccc([N+](=O)[O-])c1)C(C)C | -9.13% (inactive)

Structure (SMILES) | inhibition
CCOC(=O)N1CCC(NC(=O)c2cnn3c(C(F)(F)F)cc(-c4cccc(OC)c4)nc23)CC1 | -1% (inactive)
COc1ccccc1S(=O)(=O)CC(O)COc1ccccc1Cl (stereo not given) | -5.18% (inactive)
CN(CCc1ccccn1)C(=O)Nc1ccc(F)cc1 | -7.13% (inactive)
COc1ccc(-c2ccc(CCC(=O)O)n2NC(=O)c2cccs2)cc1 | -5.76% (inactive)
CN(CC(=O)Nc1ccccc1Cl)C(=O)COC(=O)c1cc([N+](=O)[O-])ccc1N1CCOCC1 | -1.8% (inactive)
c1csc(CNCc2ccncc2)c1 | 1.76% (inactive)
Brc1ccc(CNCc2cccs2)cc1 | -4.52% (inactive)
Fc1ccc(CNCCc2ccccc2)cc1 | 14.4% (inactive)
Fc1ccc(CNCc2ccccc2Cl)cc1 | 10.6% (inactive)
O=C(COc1ccc(Br)cc1)N1CCN(Cc2c[nH]c3ccccc23)CC1 | 1.07% (inactive)
O=C(NCc1ccco1)/C(=C\c1ccco1)NC(=O)c1ccco1 | -9.29% (inactive)
CC1=NN(c2ccc([N+](=O)[O-])cc2)C(c2ccccc2)C1 (stereo not given) | -7.1% (inactive)
CC1(C)CC(=O)C2=C(C1)NC(=O)CC2c1cc(F)ccc1F (stereo not given) | 8.24% (inactive)
CC1(C)C2CCC1(CS(=O)(=O)N1CCN(c3ccc(F)cc3)CC1)C(=O)C2 (stereo not given) | -7.85% (inactive)
COc1ccc(S(=O)(=O)NC(C)C(=O)NCc2cccnc2)cc1Cl (stereo not given) | -1.39% (inactive)
Cc1ccc2c(c1)C1CN(C)CCC1N2S(=O)(=O)c1ccccc1 (stereo not given) | 4.23% (inactive)
Cc1ccc2c(c1)[C@@H]1CN(C)CC[C@@H]1N2S(=O)(=O)c1ccc([N+](=O)[O-])cc1 | 0.95% (inactive)
CN(C)c1cc[n+](CC(=O)c2ccc(OC(F)F)cc2)cc1 | 19.8% (inactive)
COc1ccc(CNC(=O)c2cc(COc3c(F)cccc3F)on2)cc1OC | -2.31% (inactive)
O=C(O)CCc1ccc(-c2ccc(Br)cc2)n1-c1cccc(O)c1 | -2.3% (inactive)
CCCCCOC(=O)CSc1nc2c(c(=O)[nH]c(=O)n2C)n1CCc1ccccc1 | 2.47% (inactive)
COCc1c(C(=O)OCC(=O)N2c3ccccc3CC2C)oc2ccccc12 (stereo not given) | -3.75% (inactive)
CC(C)CCC(CCNCc1ccccn1)c1ccc2c(c1)OCO2 (stereo not given) | 21.8% (inactive)

Structure (SMILES) | inhibition
CC(C)C(CCNCc1ccccn1)c1ccc(Cl)cc1 (stereo not given) | -0.74% (inactive)
CC(=O)n1cc([C@H]2C=C(C(N)=O)O[C@@H](OCc3ccc(CO)cc3)C2)c2ccccc21 | 2.45% (inactive)
CCCOC(=O)C[N+](C)(C)CCOC1CC2CCC1(C)C2(C)C (stereo not given) | -4.95% (inactive)
CCCCOC(=O)C[N+](C)(C)CCOC1CC2CCC1(C)C2(C)C (stereo not given) | -1.52% (inactive)
Cc1ccc(Nc2ccc([N+](=O)[O-])ccc2=O)cc1 | -3.8% (inactive)
Cc1cccc(C(=O)NCC(=O)N2CCN(c3ccc(Cl)cc3)CC2)c1 | 4.53% (inactive)
Cc1cc(C)nc(NCCO)n1 | 1.84% (inactive)
Fc1ccccc1Sc1ccccc1CNC1=NCCN1 | 2.16% (inactive)
Fc1ccc(Sc2ccccc2CNC2=NCCN2)cc1 | -8.62% (inactive)
COc1ccc(C)cc1NC(=O)C1CCN(S(=O)(=O)c2ccc3c(c2)NC(=O)CO3)CC1 | -3.38% (inactive)
CCCCn1c(N)c(N(CC(C)C)C(=O)c2cc(-c3ccc(OC)c(OC)c3)nc3ccccc23)c(=O)[nH]c1=O | 11.8% (inactive)
CC(=O)c1cc(C(=O)NC2CCCc3c2cnn3-c2cc(C)cc(C)c2)[nH]n1 (stereo not given) | -9.06% (inactive)
O=C(Nc1nc2ccccc2[nH]1)c1cccc(F)c1 | 0.03% (inactive)
CC(C)n1cnc2c(Nc3cccc(F)c3)nc(NCCO)nc21 | -14.7% (inactive)
Cc1cccc(OCc2nnc3n2CCCCC3)c1 | -4.01% (inactive)
CCOC(=O)N1CCN(S(=O)(=O)c2ccc(C(=O)Nc3nnc(CSC)o3)cc2)CC1 | -31.1% (inactive)
CC(OC(=O)c1ccccc1Nc1ccc(SC(F)F)cc1)C(N)=O (stereo not given) | -1.22% (inactive)
C#CCOCCOCCOCCNc1nc(N2CCN(C(=O)CCCCCCCCCCNC(=O)[C@@H](CCSC)n3cc(CCO)nn3)CC2)nc(N2CCN(C(=O)CCCCCCCCCCNC(=O)[C@H](CCSC)n3cc(CCO)nn3)CC2)n1 | 2.16% (inactive)
C#CCOCCOCCOCCNc1nc(N2CCN(C(=O)CCCCCCCCCCNC(=O)[C@H]([C@@H](C)CC)n3cc(CCCCN=C(N)N)nn3)CC2)nc(N2CCN(C(=O)CCCCCCCCCCNC(=O)[C@H](CO)n3cc(CCCSC)nn3)CC2)n1 | 0.56% (inactive)
C#CCOCCOCCOCCNc1nc(N2CCN(C(=O)CCCCCCCCCCNC(=O)[C@@H](CCSC)n3cc(CCO)nn3)CC2)nc(N2CCN(C(=O)CCCCCCCCCCNC(=O)[C@H](CO)n3cc(CCCCCN)nn3)CC2)n1 | 14.1% (inactive)
C#CCOCCOCCOCCNc1nc(N2CCN(C(=O)CCCCCCCCCCNC(=O)[C@@H](CCSC)n3cc(CCO)nn3)CC2)nc(N2CCN(C(=O)CCCCCCCCCCNC(=O)[C@H](CCC(=O)O)n3cc(CCCCCN)nn3)CC2)n1 | 1.19% (inactive)

— PubChem BioAssay AID1850 (Southern Research Specialized Biocontainment Screening …, 2009)
